Residue numbers refer to the chain shown, from its start. In all, about 16,000 sequences were measured (“ka relative to ugcaugu”: median about 0.096, highest 2% from about 0.35 on). Shown is part of a subset that was picked to be rich in the highest values.

T1: RBFOX1 RRM RbFoxmut (Fox-RRM*) (Homo sapiens, UniProt Q9NWB1 109-208, R118D;E147R;N151S;E152T)
T1 sequence: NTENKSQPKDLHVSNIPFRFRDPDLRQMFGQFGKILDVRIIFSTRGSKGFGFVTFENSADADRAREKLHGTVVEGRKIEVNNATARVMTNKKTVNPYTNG

B1: GCGCGAC (DNA:RNA)
RNA: GGGAGACCGGAAUUCAGAUUGUCCGCGCGACUUAAAUCCCGUCGUAGCCACCA
DNA 1: CAATCTGAATTCCGGTCTCCC
DNA 2: TGGTGGCTACGACGGGATT
B2: UUAAGCC (DNA:RNA)
RNA: B1 RNA with G25U, C26U, G27A, C28A, A30C
DNA 1: CAATCTGAATTCCGGTCTCCC
DNA 2: TGGTGGCTACGACGGGATT
B3: CCCGAUC (DNA:RNA)
RNA: B1 RNA with G25C, G27C, C28G, G29A, A30U
DNA 1: CAATCTGAATTCCGGTCTCCC
DNA 2: TGGTGGCTACGACGGGATT
B4: CUUCGGU (DNA:RNA)
RNA: B1 RNA with G25C, C26U, G27U, A30G, C31U
DNA 1: CAATCTGAATTCCGGTCTCCC
DNA 2: TGGTGGCTACGACGGGATT
B5: AAGGCAA (DNA:RNA)
RNA: B1 RNA with G25A, C26A, C28G, G29C, C31A
DNA 1: CAATCTGAATTCCGGTCTCCC
DNA 2: TGGTGGCTACGACGGGATT
B6: AGAUUGC (DNA:RNA)
RNA: B1 RNA with G25A, C26G, G27A, C28U, G29U, A30G
DNA 1: CAATCTGAATTCCGGTCTCCC
DNA 2: TGGTGGCTACGACGGGATT
B7: AAAAUGC (DNA:RNA)
RNA: B1 RNA with G25A, C26A, G27A, C28A, G29U, A30G
DNA 1: CAATCTGAATTCCGGTCTCCC
DNA 2: TGGTGGCTACGACGGGATT
B8: UGAUGAA (DNA:RNA)
RNA: B1 RNA with G25U, C26G, G27A, C28U, C31A
DNA 1: CAATCTGAATTCCGGTCTCCC
DNA 2: TGGTGGCTACGACGGGATT
B9: AGAAUGC (DNA:RNA)
RNA: B1 RNA with G25A, C26G, G27A, C28A, G29U, A30G
DNA 1: CAATCTGAATTCCGGTCTCCC
DNA 2: TGGTGGCTACGACGGGATT
B10: UGAUUGA (DNA:RNA)
RNA: GGGAGACCGGAAUUCAGAUUGUCCUGAUUGAUUAAAUCCCGUCGUAGCCACCA
DNA 1: CAATCTGAATTCCGGTCTCCC
DNA 2: TGGTGGCTACGACGGGATT
B11: UGAAUGA (DNA:RNA)
RNA: B10 RNA with U28A
DNA 1: CAATCTGAATTCCGGTCTCCC
DNA 2: TGGTGGCTACGACGGGATT
B12: UCGUUCG (DNA:RNA)
RNA: B10 RNA with G26C, A27G, G30C, A31G
DNA 1: CAATCTGAATTCCGGTCTCCC
DNA 2: TGGTGGCTACGACGGGATT
B13: AGCCUAC (DNA:RNA)
RNA: B1 RNA with G25A, C26G, G27C, G29U
DNA 1: CAATCTGAATTCCGGTCTCCC
DNA 2: TGGTGGCTACGACGGGATT
B14: CCUGUCC (DNA:RNA)
RNA: B1 RNA with G25C, G27U, C28G, G29U, A30C
DNA 1: CAATCTGAATTCCGGTCTCCC
DNA 2: TGGTGGCTACGACGGGATT
B15: GAUUAGG (DNA:RNA)
RNA: B10 RNA with U25G, G26A, A27U, U29A, A31G
DNA 1: CAATCTGAATTCCGGTCTCCC
DNA 2: TGGTGGCTACGACGGGATT
B16: CGCAGCG (DNA:RNA)
RNA: B1 RNA with G25C, C26G, G27C, C28A, A30C, C31G
DNA 1: CAATCTGAATTCCGGTCTCCC
DNA 2: TGGTGGCTACGACGGGATT
B17: UGCCUUG (DNA:RNA)
RNA: B10 RNA with A27C, U28C, G30U, A31G
DNA 1: CAATCTGAATTCCGGTCTCCC
DNA 2: TGGTGGCTACGACGGGATT
B18: UGUUGCC (DNA:RNA)
RNA: B10 RNA with A27U, U29G, G30C, A31C
DNA 1: CAATCTGAATTCCGGTCTCCC
DNA 2: TGGTGGCTACGACGGGATT
B19: UUGCCUG (DNA:RNA)
RNA: B1 RNA with G25U, C26U, G29C, A30U, C31G
DNA 1: CAATCTGAATTCCGGTCTCCC
DNA 2: TGGTGGCTACGACGGGATT
B20: UGCUGCC (DNA:RNA)
RNA: B10 RNA with A27C, U29G, G30C, A31C
DNA 1: CAATCTGAATTCCGGTCTCCC
DNA 2: TGGTGGCTACGACGGGATT
B21: UGGCCUG (DNA:RNA)
RNA: B1 RNA with G25U, C26G, G29C, A30U, C31G
DNA 1: CAATCTGAATTCCGGTCTCCC
DNA 2: TGGTGGCTACGACGGGATT
B22: UGUGGCC (DNA:RNA)
RNA: B1 RNA with G25U, C26G, G27U, C28G, A30C
DNA 1: CAATCTGAATTCCGGTCTCCC
DNA 2: TGGTGGCTACGACGGGATT
B23: CAUUGCC (DNA:RNA)
RNA: B1 RNA with G25C, C26A, G27U, C28U, A30C
DNA 1: CAATCTGAATTCCGGTCTCCC
DNA 2: TGGTGGCTACGACGGGATT
B24: AUUUGCC (DNA:RNA)
RNA: B1 RNA with G25A, C26U, G27U, C28U, A30C
DNA 1: CAATCTGAATTCCGGTCTCCC
DNA 2: TGGTGGCTACGACGGGATT
B25: UGUAGCC (DNA:RNA)
RNA: B1 RNA with G25U, C26G, G27U, C28A, A30C
DNA 1: CAATCTGAATTCCGGTCTCCC
DNA 2: TGGTGGCTACGACGGGATT
B26: AUUGCCU (DNA:RNA)
RNA: GGGAGACCGGAAUUCAGAUUGUCCAUUGCCUUUAAAUCCCGUCGUAGCCACCA
DNA 1: CAATCTGAATTCCGGTCTCCC
DNA 2: TGGTGGCTACGACGGGATT
B27: UGGCCUC (DNA:RNA)
RNA: B1 RNA with G25U, C26G, G29C, A30U
DNA 1: CAATCTGAATTCCGGTCTCCC
DNA 2: TGGTGGCTACGACGGGATT
B28: UGCCUCC (DNA:RNA)
RNA: B10 RNA with A27C, U28C, G30C, A31C
DNA 1: CAATCTGAATTCCGGTCTCCC
DNA 2: TGGTGGCTACGACGGGATT
B29: AGACGGA (DNA:RNA)
RNA: B10 RNA with U25A, U28C, U29G
DNA 1: CAATCTGAATTCCGGTCTCCC
DNA 2: TGGTGGCTACGACGGGATT
B30: CACCGUU (DNA:RNA)
RNA: B1 RNA with G25C, C26A, G27C, A30U, C31U
DNA 1: CAATCTGAATTCCGGTCTCCC
DNA 2: TGGTGGCTACGACGGGATT
B31: GUGUCCA (DNA:RNA)
RNA: B26 RNA with A25G, U27G, G28U, U31A
DNA 1: CAATCTGAATTCCGGTCTCCC
DNA 2: TGGTGGCTACGACGGGATT

The assay concerns the target T1, RBFOX1 RRM RbFoxmut (Fox-RRM*). Description: EMSA; HiTS-Eq, 1 nM pool, 10 min; buffer printed only for the single-RNA assays: 10 mM Tris pH 7.5, 150 mM NaCl, 3.4 mM EDTA, 0.001% NP-40, 30 C. The following applies: tags: His6 N-terminal (pET28a); label: 5' 32P. The method in brief:
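A pool of RNA with 7 randomized nucleotides, 5′-radiolabelled and with DNA-annealed flanks, was equilibrated at 1 nM for 10 min in 50 µL with purified RbFox RRM, wild type or mutant, across increasing protein concentrations. Free RNA was separated by 8% native PAGE, excised, reverse-transcribed, barcoded by PCR and sequenced. Relative association constants were obtained from read-count changes of each RNA species versus the control reaction and normalised to the cognate motif.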
Regarding B1, the binding signal is 0.0897 KA relative to UGCAUGU.
With B2, the binding signal was 0.106 KA relative to UGCAUGU.
As for B3, the figure is 0.0576 KA relative to UGCAUGU.
Take B4: the binding signal was 0.095 KA relative to UGCAUGU.
For B5, the binding signal was 0.061 KA relative to UGCAUGU.
For B6, the binding signal is 0.14 KA relative to UGCAUGU.
Regarding B7, the binding signal was 0.0633 KA relative to UGCAUGU.
As for B8, the figure is 0.122 KA relative to UGCAUGU.
B9: the binding signal is 0.408 KA relative to UGCAUGU.
For the molecule B10, the binding signal was 0.209 KA relative to UGCAUGU.
B11: the binding signal was 0.46 KA relative to UGCAUGU.
Take B12: the binding signal is 0.218 KA relative to UGCAUGU.
With B13, the binding signal was 0.0767 KA relative to UGCAUGU.
The value for B14 was 0.074 KA relative to UGCAUGU; that for B15 was 0.0809 KA relative to UGCAUGU; that for B16 was 0.135 KA relative to UGCAUGU.
For B17, the binding signal is 1.27 KA relative to UGCAUGU.
As for B18, the figure is 0.296 KA relative to UGCAUGU; as for B19, 0.377 KA relative to UGCAUGU; as for B20, 0.298 KA relative to UGCAUGU.
Regarding B21, the binding signal was 0.359 KA relative to UGCAUGU.
On to B22, for which the binding signal was 0.263 KA relative to UGCAUGU.
As to B23, the binding signal is 0.374 KA relative to UGCAUGU.
B24: the binding signal was 0.257 KA relative to UGCAUGU.
Turning to B25, the binding signal is 0.141 KA relative to UGCAUGU.
The value for B26 was 0.108 KA relative to UGCAUGU; that for B27 was 0.106 KA relative to UGCAUGU; that for B28 was 0.155 KA relative to UGCAUGU.
For B29, the binding signal was 0.0873 KA relative to UGCAUGU.
As for B30, the binding signal is 0.0894 KA relative to UGCAUGU.
For B31, the binding signal is 0.121 KA relative to UGCAUGU.

For the origin of these results see publication PMC9911399, “Two distinct binding modes provide the RNA-binding protein RbFox with extraordinary sequence specificity”.
